Records with an inconclusive call do not appear. The source holds several records for some structures; these can differ, active in one and inactive in another. Active and inactive are the calls of the source. Unless noted, calls come from the whole dose curve; as a rule, active = well fitted curve in the direction sought with a large enough effect in the repeat runs; inconclusive = weak or mixed curves; inactive = flat fitted curve, though single readings scatter. Residues, ends and D or L forms follow the SMILES beside them.
Key:
[1] = qHTS assay to test for compound auto fluorescence at 535 nm (green) in HEK293 cells (AID 720680); conditions: green autofluorescence 485/535 nm; series mostly up to 91.3 µM
[2] = qHTS assay to test for compound auto fluorescence at 460 nm (blue) in HEK293 cell free culture (AID 720681); conditions: cell-free medium, autofluorescence 405/460 nm (blue); series mostly up to 91.3 µM
Outline: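 Test compounds were pinned into cell-free culture medium (DMEM with 10% FBS) and fluorescence was read directly at Ex/Em 405/460 nm. Signals were expressed as fluorescence equivalents of triamterene, with DMSO vehicle as control.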

[3] = qHTS assay to test for compound auto fluorescence at 590 nm (red) in HEK293 cell free culture (AID 720683); conditions: cell-free medium autofluorescence, Ex540/Em590 red; series mostly up to 91.3 µM
Outline: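 Tox21 10K library compounds were pinned into cell-free DMEM with 10% FBS and fluorescence was read at excitation 540 nm. Activity is expressed as Rose Bengal sodium equivalency.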

[4] = qHTS assay to test for compound auto fluorescence at 590 nm (red) in HepG2 cell free culture (AID 720684); conditions: cell-free medium autofluorescence, red 540/590 nm; series mostly up to 91.3 µM
Outline: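 Readout: intrinsic compound fluorescence at 590 nm emission after 540 nm excitation, scaled to Rose Bengal sodium. Matrix was cell-free MEM with 10% FBS; DMSO vehicle wells served as control.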

[5] = qHTS assay to test for compound auto fluorescence at 460 nm (blue) in HepG2 cell free culture (AID 720685); conditions: Cell-free culture medium, blue autofluorescence 405/460 nm; series mostly up to 91.3 µM
Outline: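 Cell-free plates of MEM plus 10% FBS received 23 nL compound or DMSO vehicle; blue-channel (405/460 nm) intensity scored against triamterene as reference fluorophore.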

[6] = qHTS assay to test for compound auto fluorescence at 535 nm (green) in HepG2 cell free culture (AID 720686); conditions: Cell-free medium, green autofluorescence 485/535 nm; series mostly up to 91.3 µM
[7] = qHTS assay to test for compound auto fluorescence at 460 nm (blue) in HepG2 cells (AID 720687); conditions: autofluorescence 405/460 nm, 1 h; series mostly up to 91.3 µM
Outline: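 Cells (2,000/well in MEM with 10% FBS) attached overnight at 37 C, then were exposed to compound or DMSO for 1 hr at 37 C, 5% CO2. Fluorescence read at Ex/Em 405/460 nm, expressed as triamterene-equivalent signal.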

[8] = molecular target: Glucocorticoid receptor (Homo sapiens) (UniProt P04150); experiment: qHTS assay to identify small molecule agonists of the glucocorticoid receptor (GR) signaling pathway (AID 720691; active = well fitted activation curve with a large enough effect in the signal ratio in the repeat runs, not every such curve was filed as active; the % refers to the signal ratio; note: potency is the fitted concentration of half-maximal effect); conditions: GR-bla HeLa, beta-lactamase reporter ratio, 18 h; series mostly up to 62.4 µM
Outline: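 Measures GR pathway activation through a GRE-beta-lactamase reporter stably integrated in HeLa cells, with 18 h compound treatment at 37 C and fluorescence detection using a FRET substrate.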

[9] = molecular target: Glucocorticoid receptor (Homo sapiens) (UniProt P04150); experiment: qHTS assay to identify small molecule antagonists of the glucocorticoid receptor (GR) signaling pathway (AID 720692; active = well fitted inhibition curve with a large enough effect in the signal ratio in the repeat runs, not every such curve was filed as active; the % refers to the signal ratio); conditions: GR-bla HeLa, beta-lactamase FRET ratio, dexamethasone-stimulated, 18 h; series mostly up to 58.5 µM
Outline: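 Tox21 10K library screened in concentration-response for blockade of dexamethasone (5 nM final)-induced GRE-bla reporter activity in HeLa cells; 18 h treatment, fluorescence read.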

[10] = qHTS assay to test for compound auto fluorescence at 535 nm (green) in HEK293 cell free culture (AID 720682); conditions: cell-free medium, green autofluorescence 485/535 nm, stronger effect = higher value; series mostly up to 91.3 µM
Outline: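 Fluorescein serves as the green reference fluorophore; each compound's intrinsic emission at 535 nm (excitation 485 nm) is reported as an equivalent amount of that dye, measured in serum-containing DMEM without cells.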

Measured: Potency

Chain of Glucocorticoid receptor (Homo sapiens) (P04150 whole entry, looked up): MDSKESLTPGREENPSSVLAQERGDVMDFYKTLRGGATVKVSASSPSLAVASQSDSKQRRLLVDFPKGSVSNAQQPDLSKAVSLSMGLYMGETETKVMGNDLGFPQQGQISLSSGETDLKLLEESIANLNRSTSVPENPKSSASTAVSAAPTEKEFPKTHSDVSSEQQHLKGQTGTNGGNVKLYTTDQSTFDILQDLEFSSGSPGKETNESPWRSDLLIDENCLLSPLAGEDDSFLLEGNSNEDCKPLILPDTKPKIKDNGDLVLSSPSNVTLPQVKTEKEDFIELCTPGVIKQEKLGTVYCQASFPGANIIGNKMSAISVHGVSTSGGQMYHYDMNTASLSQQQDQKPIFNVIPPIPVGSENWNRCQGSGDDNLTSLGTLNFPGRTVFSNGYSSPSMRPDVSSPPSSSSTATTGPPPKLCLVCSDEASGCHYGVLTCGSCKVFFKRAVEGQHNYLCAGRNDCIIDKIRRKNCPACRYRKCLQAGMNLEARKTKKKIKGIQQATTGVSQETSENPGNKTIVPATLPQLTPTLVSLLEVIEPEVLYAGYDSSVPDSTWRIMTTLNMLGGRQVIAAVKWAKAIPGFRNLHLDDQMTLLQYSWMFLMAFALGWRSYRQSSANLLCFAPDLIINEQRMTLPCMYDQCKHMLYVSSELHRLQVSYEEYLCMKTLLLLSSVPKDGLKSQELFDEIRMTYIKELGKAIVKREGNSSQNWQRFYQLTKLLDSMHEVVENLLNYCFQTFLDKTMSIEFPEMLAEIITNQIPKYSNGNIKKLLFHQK

c1ccc2[nH]ccc2c1
not listed: [10]
inactive: all other assays above

O=S(=O)(O)NC1CCCCC1
not listed: [8] | [9] | [10]
inactive: all other assays above

OCCc1ccccc1
not listed: [8] | [9]
inactive: all other assays above

CNC[C@H](O)c1cccc(O)c1
not listed: [8] | [9] | [10]
inactive: all other assays above

CC(O)C(=O)O (centres undefined)
not listed: [1] | [8] | [9]
inactive: all other assays above

CCCCOC(=O)CC(CC(=O)OCCCC)(OC(C)=O)C(=O)OCCCC
inactive: all assays above

COC(=O)[C@H](Cc1ccccc1)NC(=O)[C@@H](N)CC(=O)O (H-Asp-Phe-OMe)
inactive: all assays above

C[C@]12C=CC(=O)C=C1CC[C@@H]1[C@@H]2[C@@H](O)C[C@@]2(C)[C@H]1CC[C@]2(O)C(=O)CO
not listed: [1] | [8] | [9]
inactive: all other assays above

CCOc1ccc(NC(=O)CC(C)O)cc1 (centres undefined)
not listed: [8] | [9] | [10]
inactive: all other assays above

COc1ccc2[nH]cc(CCNC(C)=O)c2c1
not listed: [10]
inactive: all other assays above

Nc1ccc(S(=O)(=O)c2ccc(N)cc2)cc1
not listed: [8] | [9]
inactive: all other assays above

CCCN(CCC)S(=O)(=O)c1ccc(C(=O)O)cc1
inactive: all assays above

COc1c2occc2cc2ccc(=O)oc12
not listed: [10]
inactive: all other assays above

OC(Cn1cncn1)(Cn1cncn1)c1ccc(F)cc1F
inactive: all assays above

CCC1(c2ccccc2)C(=O)NCNC1=O
inactive: all assays above

N=C(N)c1ccc(OCCCCCOc2ccc(C(=N)N)cc2)cc1
not listed: [9] | [10]
inactive: all other assays above

O=C(O)C(=O)O
not listed: [10]
inactive: all other assays above

CCCC(O)C(CC)CO (centres undefined)
not listed: [8] | [9]
inactive: all other assays above

O=C(O)CS
not listed: [10]
inactive: all other assays above

O=C1NC(=O)c2ccccc21
not listed: [8] | [9] | [10]
inactive: all other assays above

CCCCC(CC)COC(=O)/C=C/c1ccc(OC)cc1 (centres undefined)
not listed: [10]
inactive: all other assays above

CC(=O)OCC(COC(C)=O)OC(C)=O
not listed: [10]
inactive: all other assays above

Nc1ccc(O)c(C(=O)O)c1
not listed: [10]
inactive: all other assays above

C1N2CN3CN1CN(C2)C3
not listed: [8] | [9]
inactive: all other assays above

Cn1c(=O)c2[nH]cnc2n(C)c1=O
not listed: [1] | [8] | [9]
inactive: all other assays above

O=C(O)CCCCCCCC(=O)O
not listed: [8] | [9] | [10]
inactive: all other assays above

Cc1ccc(O)cc1
inactive: all assays above

O=c1ccc2ccccc2o1
not listed: [1] | [8] | [9]
inactive: all other assays above

NC(=O)NC1NC(=O)NC1=O (centres undefined)
not listed: [10]
inactive: all other assays above

Cc1ccc(S(=O)(=O)NC(=O)NN2CCCCCC2)cc1
inactive: all assays above

Nc1ccc(S(=O)(=O)Nc2nccs2)cc1
inactive: all assays above

Oc1ccc(/C=C/c2cc(O)cc(O)c2)cc1
not listed: [8] | [9]
inactive: all other assays above

O=C(C1CCCCC1)N1CC(=O)N2CCc3ccccc3C2C1 (centres undefined)
not listed: [10]
inactive: all other assays above

O=C(c1ccccc1)c1ccccc1
not listed: [10]
inactive: all other assays above

NC(N)=O
not listed: [8] | [9]
inactive: all other assays above

NS(=O)(=O)c1cc(C(=O)O)c(NCc2ccco2)cc1Cl
not listed: [8] | [9] | [10]
inactive: all other assays above

O=c1cc[nH]c(=S)[nH]1
not listed: [1] | [10]
inactive: all other assays above

O=C1CN(/N=C/c2ccc([N+](=O)[O-])o2)C(=O)N1
not listed: [1] | [10]
inactive: all other assays above

O=C(O)CCC(=O)O
inactive: [2] | [3] | [4] | [5] | [6] | [7]

Cc1cc(=O)[nH]c(=S)[nH]1
23.9 µM (active) and inactive: [8]
not listed: [1] | [10]
inactive: all other assays above

CC(=O)Nc1nnc(S(N)(=O)=O)s1
not listed: [1] | [10]
inactive: all other assays above

Cc1noc(NS(=O)(=O)c2ccc(N)cc2)c1C
inactive: [2] | [3] | [4] | [5] | [6] | [7]

O=C(O)c1cc(N=Nc2ccc(S(=O)(=O)Nc3ccccn3)cc2)ccc1O
not listed: [1]
inactive: all other assays above

CC1(C)[C@@H]2CC[C@@]1(C)C(=O)C2
not listed: [1] | [10]
inactive: all other assays above

O=C(c1ccccc1)C(O)c1ccccc1 (centres undefined)
not listed: [1]
inactive: all other assays above

CC(=O)NS(=O)(=O)c1ccc(N)cc1
not listed: [1]
inactive: all other assays above

CCCNC(=O)NS(=O)(=O)c1ccc(Cl)cc1
not listed: [1]
inactive: all other assays above

Cc1ccc(C)c(OCCCC(C)(C)C(=O)O)c1
inactive: [2] | [3] | [4] | [5] | [6] | [7]

O=C(O)c1[nH]n(-c2ccc(S(=O)(=O)O)cc2)c(=O)c1N=Nc1ccc(S(=O)(=O)O)cc1
inactive: [2] | [3] | [4] | [5] | [6] | [7]

Cc1ccccc1C(OCCN(C)C)c1ccccc1 (centres undefined)
not listed: [1] | [9]
inactive: all other assays above

CC(C)(Oc1ccc(C2CC2(Cl)Cl)cc1)C(=O)O (centres undefined)
not listed: [1]
inactive: all other assays above

CCCCCCCCCCCCCCCC(=O)O
not listed: [1]
inactive: all other assays above

CC(O)CO (centres undefined)
not listed: [1] | [10]
inactive: all other assays above

CC(C)[C@@H]1CC[C@@H](C)C[C@H]1O
inactive: [2] | [3] | [4] | [5] | [6] | [7]

Nc1ccn([C@H]2CC[C@@H](CO)O2)c(=O)n1
inactive: [2] | [3] | [4] | [5] | [6] | [7]

O=NO
inactive: [2] | [3] | [4] | [5] | [6] | [7]

NC(=O)c1ccccc1O
not listed: [1] | [10]
inactive: all other assays above

O=C(O)c1cccnc1
inactive: [2] | [3] | [4] | [5] | [6] | [7]

NC(=O)c1cnccn1
not listed: [1] | [10]
inactive: all other assays above

O=C(O)CCCCC(=O)O
not listed: [1]
inactive: all other assays above

CCCCC1C(=O)N(c2ccccc2)N(c2ccccc2)C1=O
not listed: [1]
inactive: all other assays above

O=S(=O)(O)c1ccc2cc(O)ccc2c1
not listed: [1] | [10]
inactive: all other assays above

CCCC(CCC)C(=O)O
not listed: [1] | [10]
inactive: all other assays above

Nc1ccc(C(=O)O)cc1
not listed: [1]
inactive: all other assays above

CC(O)CN(CCN(CC(C)O)CC(C)O)CC(C)O (centres undefined)
not listed: [1]
inactive: all other assays above

Cc1cc(=O)n(-c2ccccc2)n1C
inactive: [2] | [3] | [4] | [5] | [6] | [7]

NC(N)=NC(=O)c1nc(Cl)c(N)nc1N
not listed: [1]
inactive: all other assays above

NNC(=O)c1ccncc1
not listed: [1]
inactive: all other assays above

O=C(O)c1cccc([N+](=O)[O-])c1
not listed: [1]
inactive: all other assays above

Cn1cc[nH]c1=S
inactive: [2] | [3] | [4] | [5] | [6] | [7]

C/C=C/c1ccc(OC)cc1
inactive: [2] | [3] | [4] | [5] | [6] | [7]

Cc1cn([C@H]2C[C@H](N=[N+]=[N-])[C@@H](CO)O2)c(=O)[nH]c1=O
not listed: [1] | [10]
inactive: all other assays above

Reference: PubChem BioAssay (Tox21)
